Measured values from PubChem BioAssay (NCI).
“And” between values parts separate entries of the source, which are not always exact repeats. Identical values can stand only once. This is part of a sample that, as a whole, favours compounds with a hit. Of some 79,000 tested, about 15% had one in any assay. A structure can be active in one record and inactive in another. The source made the active and inactive calls. Rule as the data show it: active = growth inhibition above about 70%; inactive = the rest.

Experiments:
[1] = NCI Yeast Anticancer Drug Screen. Data for the rad50 strain (AID 155);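 also: 0% = growth of vehicle-only cultures of the same strain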; settings: S. cerevisiae rad50 strain growth inhibition, stronger effect = higher value
Procedure, shortened: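 Growth of the mutant yeast was measured after compound exposure and referenced to vehicle-treated cultures.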

[2] = NCI Yeast Anticancer Drug Screen. Data for the mec2-1 strain (AID 157); settings: S. cerevisiae mec2-1 strain, stronger effect = higher value
Procedure, shortened: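 mec2-1 yeast strain, carrying an alteration in DNA damage repair or cell cycle control, was exposed to compounds; growth inhibition was measured relative to vehicle-treated controls.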

[3] = NCI Yeast Anticancer Drug Screen. Data for the sgs1 mgt1 strain (AID 161);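 also: 0% = growth of cultures given vehicle only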; settings: S. cerevisiae sgs1 mgt1 strain, stronger effect = higher value
Procedure, shortened: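 Yeast cells carrying a defined DNA-repair defect were exposed to test compounds. Growth inhibition was measured relative to vehicle-treated controls.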

[4] = NCI Yeast Anticancer Drug Screen. Data for the cln2 rad14 strain (AID 165);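 also: 0% = growth equal to vehicle treated cultures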; settings: S. cerevisiae cln2 rad14 strain, stronger effect = higher value
Procedure, shortened: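 Yeast carrying cln2 and rad14 alterations (cell cycle control and DNA damage repair) were exposed to compounds. Growth inhibition was measured against vehicle-treated controls.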

[5] = NCI Yeast Anticancer Drug Screen. Data for the bub3 strain (AID 167); settings: S. cerevisiae bub3 mutant strain, stronger effect = higher value
Procedure, shortened: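 Whole-cell yeast assay. The mutant strain was incubated with compounds, and growth inhibition was determined by comparison with vehicle-treated cells.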

[6] = NCI Yeast Anticancer Drug Screen. Data for the mlh1 rad18 strain (AID 175); settings: S. cerevisiae mlh1 rad18 strain growth inhibition, stronger effect = higher value
Procedure, shortened: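 Growth inhibition of the yeast strain was measured after compound exposure and expressed relative to vehicle-treated controls. The strain carries defined defects in DNA damage repair.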

[7] = at 5.0 µM (retest, dose inferred, filed as 0.5)
[8] = at 50.0 µM (retest, dose inferred, filed as 5.0)

| SMILES | growth inhibition [1, 7] | growth inhibition [1, 8] | growth inhibition ([1]; at 50.0 µM) | growth inhibition [2, 7] | growth inhibition [2, 8] | growth inhibition ([2]; at 50.0 µM) | growth inhibition [3, 7] | growth inhibition [3, 8] | growth inhibition ([3]; at 50.0 µM) | growth inhibition [4, 7] | growth inhibition [4, 8] | growth inhibition ([4]; at 50.0 µM) | growth inhibition [5, 7] | growth inhibition [5, 8] | growth inhibition ([5]; at 50.0 µM) | growth inhibition [6, 7] | growth inhibition [6, 8] | growth inhibition ([6]; at 50.0 µM) |
| --- | --- | --- | --- | --- | --- | --- | --- | --- | --- | --- | --- | --- | --- | --- | --- | --- | --- | --- |
| Nc1ccc(Cc2ccc(Br)cc2)cc1 | 28% (inactive) | 98% (active) | 99.2% (active) | 12% (inactive) | 99% (active) | 99.3% (active) | 1% (inactive) | 99% (active) | 99.3% (active) | 8% (inactive) | 98% (active) | 98.8% (active) | 30% (inactive) | 98% (active) | 98.8% (active) | 30% (inactive) | 98% (active) | 99.2% (active) |
| O=C1c2ccccc2C(=O)N1CC[P+](c1ccccc1)(c1ccccc1)c1ccccc1 | 48% (inactive) | 79% (active) | 70.5% (active) and 58.6% (inactive) | 36% (inactive) | 87% (active) | 58.5% (inactive) and 46.8% (inactive) | 20% (inactive) | 69% (inactive) | 63.5% (inactive) and 62.5% (inactive) | -5% (inactive) | 47% (inactive) | 20.8% (inactive) and 40% (inactive) | 30% (inactive) | 79% (active) | 57.9% (inactive) and 43.3% (inactive) | 43% (inactive) | 85% (active) | 63.1% (inactive) and 54.9% (inactive) |
| O=C1OC(c2ccccc2)C(c2ccccc2)=C1c1ccccc1 (configuration not stated) | -21% (inactive) | 91% (active) | -6% (inactive) | -18% (inactive) | 92% (active) | -2.8% (inactive) | -3% (inactive) | 91% (active) | 7.1% (inactive) | -2% (inactive) | 86% (active) | -29% (inactive) | 9% (inactive) | 91% (active) | 9% (inactive) | 4% (inactive) | 90% (active) | 3.65% (inactive) |
| Nc1ccc2c(n1)NCC/C2=N\Nc1ccccc1 | 1% (inactive) | 72% (active) | 90.5% (active) | -2% (inactive) | 60% (inactive) | 78.3% (active) | -4% (inactive) | 69% (inactive) | 79% (active) | -2% (inactive) | 23% (inactive) | 60.9% (inactive) | -5% (inactive) | 91% (active) | 87.8% (active) | 0% (inactive) | 92% (active) | 98% (active) |
